This note sets out measurements from PubChem BioAssay AID624331 (National Center for Advancing Translational Sciences (NCATS), 2012).

Records with an inconclusive call do not appear. Calls of active or inactive are those of the source. Calls come from the whole dose curve; as a rule, active = well fitted activation curve with a large enough effect; inconclusive = small, poorly fitted or top-dose-only effect; inactive = no such curve, though single readings can be large or run the other way.
Potency is the fitted concentration of half-maximal effect.

The assay in a line: qHTS assay for re-activators of p53 using a Luc reporter: Hit Validation with no p53 Expressed. For activity change, positive = activation: 0% is about no effect. Conditions: p53-null cells, luciferase reporter counter-screen; series mostly up to 46.1 µM; activity change, positive = activation: at the top concentration. An excerpt: The p53 tumor suppressor plays a key role in suppression of tumorigenesis and in human carcinogenesis. It is frequently found inactivated in human cancers, mainly by point mutation. These point mutations are found in a wide variety of human cancers and a majority of them affect the DNA binding domain of the protein. The point mutations either alter native p53 conformation or abolish DNA contact. Additionally, cancer cells with p53 mutations are more resistant to chemo-radiation therapies.
This counter screen was run against the hits identified from the primary screen. It uses a cell line that was not transfected with p53. Compounds that show activity in this counter screen show unspecific activation of the assay system and are excluded from further consideration.
NIH Chemical Genomics Center [NCGC]
NIH Molecular Libraries Probe Production Centers Network [MLPCN]
Assay Provider (PI): Yi Sung, University of Michigan at Ann Arbor
5ul of 1000 cells per well are dispensed in all wells except column 4, into white solid-bottom TC-treated Kalypsys plates. The cells are kept in Opti-MEM and supplemented with 10% FBS and dispensed using a Multidrop (Thermo). Then using the Kalypsys pin-tool, 23nl of compounds are pinned. The compounds are starting concentration at 10mM, with 1:5 dilution, 4 points, and the control compound nocodazole is pinned in column 1 at 25mM, 1:3 dilution, in duplicate, 25mM nocodazole is pinned in column 2. Please note, all concentrations are working concentrations. 5ul of 1pM purified luciferase enzyme is dispensed using the Kalypsys dispenser in column 4. Plates are incubated for 24 hrs at 37 deg C, 5% CO2, and 95% humidity. Then 4ul of the detection reagent Amplite (ABD Bioquest) is added using the Kalypsys dispenser. Plates are incubated for 10 min at ambient room temperature and are then read on the ViewLux (Perkin Elmer) using a clear filter for a luminescent read-out.
For `CCOC(=O)C1=C(C)Nc2ncnn2C1c1c[nH]c2ccccc12` (stereo not given), the “activity change, positive = activation” value is 13.4% (inactive). For the molecule `Cc1ccc(NC(=O)/C=C/c2ccco2)nc1`, the “activity change, positive = activation” value is 33.2% (inactive). Regarding `N#CCc1nc(CSc2nc3ccccc3s2)cs1`, the “activity change, positive = activation” value was 17.3% (inactive). Still for that read-out and setting: then `Fc1ccccc1OCCSc1nnnn1-c1ccccc1`, with 40.7% (inactive); and `COc1ccc(NC(=O)CN(C)CC(=O)Nc2ccccc2SC)cc1`, with -37.7% (inactive); and `Cc1cc(NC(=O)c2c(F)c(F)c(F)c(F)c2F)no1`, with 1.86% (inactive). Turning to `COc1cccc(Oc2ccc(N)cn2)c1`, the “activity change, positive = activation” value was -16.6% (inactive). Turning to `COCCn1c(SCC(=O)c2c(N)n(C3CC3)c(=O)[nH]c2=O)nnc1-c1cccc(C)c1`, the “activity change, positive = activation” value is -44.6% (inactive). As to `Cc1cc(C)n2cc(CSc3nc4ccccc4s3)nc2n1`, the “activity change, positive = activation” value was -26.5% (inactive). Still for that read-out and setting: then `CCn1c(=N)n(CCOc2ccc(OC)cc2)c2ccccc21`, with 9.06% (inactive). As for `O=C(N/N=C1\CCc2ccccc21)c1ccccc1O`, the “activity change, positive = activation” value was 10.7% (inactive). Regarding `C=Cc1ccc(Cn2c(=O)n(CCCOC)c(=O)c3sccc32)cc1`, the “activity change, positive = activation” value is -29.1% (inactive). On to `COc1cccc(-c2cn3nc4c(nc3n2)CCCC4)c1`, for which the “activity change, positive = activation” value is -34.5% (inactive). Regarding `O=C(Nc1cccnc1)c1ccc([N+](=O)[O-])s1`, the “activity change, positive = activation” value is -52.7% (inactive). `Cc1ccc(C(=O)N2CC(=O)Nc3ccc(F)cc3C2c2ccc(F)cc2)cc1[N+](=O)[O-]` (stereo not given): the “activity change, positive = activation” value is -57% (inactive). As for `Cc1ccc2nc(-c3ccc(NC(=O)COC(=O)c4cncc(Br)c4)cc3)sc2c1`, the “activity change, positive = activation” value is -17.4% (inactive). On the same count and under the same terms, then `O=C(N/N=C(\c1ccccc1)c1cccnc1)c1cccc(F)c1`, with 53.8% (inactive). In the case of `Cc1cc(C(=O)CSc2nnc(N)s2)c(C)n1Cc1cccs1`, the “activity change, positive = activation” value was -10.8% (inactive). On to `COCCNc1nc2sc3c(c2c(=O)n1Cc1ccco1)CCCCC3`, for which the “activity change, positive = activation” value is 14.1% (inactive). As for `COc1ccc(-c2csc(NCc3ccco3)n2)cc1C`, the “activity change, positive = activation” value was 49% (inactive). With `COc1cc(CN2CCCCC2C(=O)Nc2ccc(Oc3ccccc3)nc2)ccc1O` (stereo not given), the “activity change, positive = activation” value is 1.55% (inactive). As to `CC1CCCC(C)N1C(=O)CSc1nnc(-c2cccs2)o1` (stereo not given), the “activity change, positive = activation” value was 52.8% (inactive). On to `O=C(NNC(=O)C1CCCO1)c1ccccc1Cl` (stereo not given), for which the “activity change, positive = activation” value was -10.1% (inactive). As for `CCOC(=O)c1ccc2ncc(C(=O)OCC)c(NCc3ccco3)c2c1`, the “activity change, positive = activation” value is -11.3% (inactive). Turning to `COCCN(Cc1cn[nH]c1-c1ccc2cc(OC)ccc2c1)C(C)C`, the “activity change, positive = activation” value was -2.86% (inactive). Consider `Nc1c(C(=O)CSc2ccccn2)c(=O)[nH]c(=O)n1C1CC1`, for which the “activity change, positive = activation” value was 18.4% (inactive). Take `Cc1ccc(C)n1-c1cccc(NC(=O)c2ccccc2)c1`: the “activity change, positive = activation” value is -22.5% (inactive). Take `COc1ccc(C(=O)Nc2nnc(C(F)(F)F)s2)cc1`: the “activity change, positive = activation” value was -57.8% (inactive). On the same count and under the same terms, to `Oc1cccc2c(NC(=S)Nc3ccc(OC(F)F)cc3)cccc12` belongs -10.6% (inactive); to `CN1CCc2c(sc(NC(=O)C3COc4ccccc4O3)c2C(N)=O)C1` (stereo not given), -38.2% (inactive); to `O=C(Nc1ccc2c(c1)OCO2)c1cc(Cl)ccn1`, -33% (inactive). `Cc1cc(NC(c2cccnc2)c2ccc3cccnc3c2O)no1` (stereo not given): the “activity change, positive = activation” value was 42.9% (inactive). Same read-out and setting: then `O=C(CN1C(=O)COc2ccccc21)Nc1ccc(F)cc1`, with 36.7% (inactive).

On to `O=C(Nc1ccc(F)cc1F)c1cc2nc3c(c(C(F)(F)F)n2n1)CCCC3`, for which the Potency is 5.8 µM (active). Take `NC(=O)c1cc(Cl)ccc1OCC(=O)Nc1ccc2c(c1)OCO2`: the “activity change, positive = activation” value is 58.5% (inactive). Same read-out and setting: then `COc1ccc2c(c1OC)C(=O)OC2Nc1nc(-c2cc3ccccc3oc2=O)cs1` (stereo not given), with 12.4% (inactive). For the molecule `COc1cccc(/C=N/NC(=O)CCc2n[nH]c(=O)[nH]c2=O)c1O`, the “activity change, positive = activation” value was -13.8% (inactive). For the molecule `O=[N+]([O-])c1cccc(NC(=S)N2CCc3ccccc32)c1`, the “activity change, positive = activation” value was -2.98% (inactive). For `CC(C)c1ccc(C(O)c2nc3ccccc3n2C)cc1` (stereo not given), the “activity change, positive = activation” value is -33.7% (inactive). For the molecule `C/C(=N\NC(=O)c1ccccc1)c1ccc(NC(=O)c2cccs2)cc1`, the “activity change, positive = activation” value was -38.4% (inactive).
